Source: PubChem BioAssay (Tox21)
Results filed as inconclusive are left out. Active and inactive are the calls of the source. Unless noted, the call rests on the fitted dose curve.

What was measured:
[1] = Nuclear factor erythroid 2-related factor 2/antioxidant responsive element (Nrf2/ARE) small molecule agonists: qHTS cell viability counter screen in human keratinocytes (AID 1919968; active means well fitted curve in the direction sought with a large enough effect in the repeat runs; an effect the other way counts as inactive or inconclusive; further: nearly all actives have a fitted effect of over 55% in size; further: potency means the concentration at half of the fitted maximal effect)
Outline: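 HaCaT ARE reporter line, 1,500 cells/well; 5 h settle, 37 C/5% CO2; cpd in DMSO pinned; 23 h exposure; CellTiter-Fluor, 1 h; fluorescence.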

[2] = Nuclear factor erythroid 2-related factor 2/antioxidant responsive element (Nrf2/ARE) small molecule agonists: luciferase reporter gene qHTS assay in human keratinocytes (AID 1919969); further: nearly all actives have a fitted effect of over 35% in size; further: potency means the concentration at half of the fitted maximal effect
[3] = target: Gonadotropin-releasing hormone receptor (Homo sapiens) (UniProt P30968); test: Human gonadotropin-releasing hormone receptor (GnRHR) small molecule agonists, calcium flux assay in GnRHR-HEK293 cells (AID 1920063); further: nearly all actives have a fitted effect of over 35% in size
Outline: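 GnRHR-HEK293, 1500 cells/well, 18 h 37 C/5% CO2; Ca dye 1 h 37 C; cpd pinned (DMSO), agonist mode; kinetic FL 480/540, 3 min, 1 s reads; 15 conc, n=3.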

[4] = target: KiSS-1 receptor (Homo sapiens) (UniProt Q969F8); test: Human kisspeptin (KISS1R) small molecule agonists, calcium flux assay in KISS1R-HEK293 cells (AID 1920064; active means well fitted curve in the direction sought with a large enough effect in the repeat runs; an effect the other way counts as inactive or inconclusive)
Outline: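 Stable human KISS1R HEK293 line; 18 h plating, 37 C/5% CO2; calcium dye 1 h 37 C; compound pin transfer; kinetic fluorescence Ex/Em 480/540, 3 min.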

[5] = p53 small molecule agonists, cell-based qHTS assay with rat liver microsomes (AID 1963578)
Outline: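 p53RE-bla cells, 4,000/well, pre-incubated 5 h, then given compounds plus rat liver microsomes (0.5 mg/mL final) and NADPH (0.5 mg/mL final). Incubation 16 h at 37 C; beta-lactamase reporter read by LiveBLAzer fluorescence after 2 h at room temperature.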

[6] = p53 small molecule agonists, cell-based qHTS assay with human liver microsomes: qHTS cell viability counter screen (AID 1963579); further: nearly all actives have a fitted effect of over 45% in size
Outline: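 p53RE-bla cells, 4,000/well, dosed 5 hours after plating, with human liver microsomes (0.5 mg/mL final) plus NADPH (0.5 mg/mL final), 16 hours at 37 C. Viability read as CellTiter-Glo luminescence after 30 min at room temperature.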

[7] = p53 small molecule agonists, cell-based qHTS assay: qHTS cell viability counter screen (AID 1963581); further: nearly all actives have a fitted effect of over 45% in size
Outline: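 HCT-116 p53RE-bla cells, 4,000/well, plated 5 h before compound pin transfer; 16 h at 37 C; bla substrate 2 h RT; then CellTiter-Glo, 30 min RT, luminescence.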

[8] = target: 5-hydroxytryptamine receptor 2A (Homo sapiens) (UniProt P28223); test: 5-hydroxytryptamine receptor 2A (HTR2A) small molecule antagonists, cell-based qHTS assay (AID 1963586); further: nearly all actives have a fitted effect of over 45% in size
Outline: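 Antagonist-mode intracellular calcium assay: DOI (4 nM) added after 5 min compound pre-incubation at room temperature to dye-loaded HTR2A-CHO cells. Fluorescence followed for 3 min, sampled every second.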

[9] = target: 5-hydroxytryptamine receptor 2A (Homo sapiens) (UniProt P28223); test: 5-hydroxytryptamine receptor 2A (HTR2A) small molecule agonists, cell-based qHTS assay (AID 1963587); further: nearly all actives have a fitted effect of over 30% in size
Outline: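 HTR2A-CHO cells, plated 18 h at 37 C/5% CO2, dye-loaded 1 h at 37 C; compounds in DMSO added by pin tool (agonist mode). Intracellular calcium flux read as kinetic fluorescence on FDSS over 2 min at 1 s intervals.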

[10] = target: Muscarinic acetylcholine receptor M1 (Homo sapiens) (UniProt P11229); test: Cholinergic receptor muscarinic 1 (CHRM1) small molecule antagonists, cell-based qHTS assay (AID 1963588); further: nearly all actives have a fitted effect of over 40% in size
Outline: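 CHRM1-CHO calcium-flux assay, antagonist mode. Cells were seeded 18 h, dye-loaded 1 h at 37 C and given compound for 5 min at RT, then acetylcholine was added at 50nM. FDSS fluorescence was read 3 min; 15 concentrations, three runs.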

[11] = target: Muscarinic acetylcholine receptor M1 (Homo sapiens) (UniProt P11229); test: Cholinergic receptor muscarinic 1 (CHRM1) small molecule agonists, cell-based qHTS assay (AID 1963589); further: nearly all actives have a fitted effect of over 35% in size
Outline: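 Human M1 in stable CHO line; 18 h plating, 1 h dye load 37 C; cpd added (agonist mode); Ca2+ fluorescence kinetic read, 1 s intervals; 15 conc, 3 runs.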

[12] = target: Beta-2 adrenergic receptor (Homo sapiens) (UniProt P07550); test: Adrenergic beta2 receptor (ADRB2) small molecule antagonists, cell-based qHTS assay (AID 1963592); further: series mostly up to about 92 µM; nearly all actives have a fitted effect of over 50% in size
Outline: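 Cells (CHO, stable ADRB2 overexpression) incubated 18-20hr at 37C; compounds added from DMSO; agonist mix (1nM isoproterenol, 100uM IBMX, 25uM Ro-20-1724) added; 0.5hr RT; d2-cAMP and anti-cAMP-cryptate added; 1hr RT; 665/615 nm read.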

[13] = target: D(2) dopamine receptor (Homo sapiens) (UniProt P14416); test: Dopamine D2 receptor (DRD2) small molecule agonists, cell-based qHTS assay (AID 1963594); further: nearly all actives have a fitted effect of over 35% in size
Outline: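 HEK293 cells stably expressing DRD2 were cultured 24 h at 37 C, then given Ro20-1724 (0.1 mM final) and compounds for 10 min at room temperature. NKH477 (200nM) was then added for 30 min. cAMP was read by HTRF.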

[14] = target: D(2) dopamine receptor (Homo sapiens) (UniProt P14416); test: Dopamine D2 receptor (DRD2) small molecule antagonists, cell-based qHTS assay (AID 1963595; active means well fitted inhibition curve with a large enough effect in the signal ratio in the repeat runs, with a control signal flat; the % refers to the signal ratio; further: potency means the concentration at half of the fitted maximal effect)
Outline: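 Antagonist mode in DRD2-HEK293 cells: after compound addition with 0.1 mM Ro20-1724, cells received quinpirole (12 nM) and NKH477 (200 nM) for 30 min at room temperature; HTRF cAMP read after 1 h detection.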

[15] = p53 small molecule agonists, cell-based qHTS assay with human liver microsomes (AID 1963577)
Outline: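 p53RE-bla cells, 4,000/well, compound added after 5 h, with human liver microsomes 0.5 mg/mL and NADPH 0.5 mg/mL final; 16 h at 37 C, then LiveBLAzer 2 h RT, fluorescence.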

[16] = p53 small molecule agonists, cell-based qHTS assay with rat liver microsomes: qHTS cell viability counter screen (AID 1963580); further: nearly all actives have a fitted effect of over 45% in size
Outline: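 In HCT-116 cells carrying a p53 response element-bla reporter, compounds were metabolically activated in situ by rat liver microsomes with NADPH over 16 h. Cell ATP content then served as the cytotoxicity measure.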

[17] = p53 small molecule agonists, cell-based qHTS assay (AID 1963582; active means well fitted activation curve with a large enough effect in the signal ratio in the repeat runs, not every such curve was filed as active; the % refers to the signal ratio)
Outline: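 Reporter line: p53RE-bla. Pre-incubation 5 h, 37 C, 5% CO2; compound (DMSO, pin tool) 16 h, 37 C; B/G FRET substrate 2 h RT; fluorescence intensity read.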

[18] = cAMP Responsive Elements (CRE) small molecule agonists, cell-based qHTS assay (AID 1963590)
Outline: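 HEK 293T CRE-bla, 2,000 cells/well, 18 h preincubation 37 C/5% CO2; cpds (DMSO) pinned, 3 h; LiveBLAzer B/G FRET substrate, 2 h RT.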

[19] = cAMP Responsive Elements (CRE) small molecule antagonists, cell-based qHTS assay (AID 1963591; active means well fitted inhibition curve with a large enough effect in the signal ratio in the repeat runs, not every such curve was filed as active; the % refers to the signal ratio)
Outline: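 Beta-lactamase reporter read by FRET substrate (LiveBLAzer B/G) after 2 h at room temperature. CRE-bla HEK293T cells had received compound plus 0.25 uM (final) NKH477 for 3 h at 37 °C.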

[20] = target: Beta-2 adrenergic receptor (Homo sapiens) (UniProt P07550); test: Adrenergic beta2 receptor (ADRB2) small molecule agonists, cell-based qHTS assay (AID 1963593);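 further: CHO cells stably overexpressing human ADRB2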
Outline: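 CHO cells stably over-expressing ADRB2 were plated overnight at 37C, then dosed with compounds plus a stimulation mix containing 100uM IBMX and 25uM Ro-20-1724 for 0.5hr at room temperature. cAMP was measured by HTRF competition, 1hr.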
On the % scale 0 is the no-effect control and ±100 the full control effect.

Gonadotropin-releasing hormone receptor (Homo sapiens), sequence (P30968 whole entry, looked up): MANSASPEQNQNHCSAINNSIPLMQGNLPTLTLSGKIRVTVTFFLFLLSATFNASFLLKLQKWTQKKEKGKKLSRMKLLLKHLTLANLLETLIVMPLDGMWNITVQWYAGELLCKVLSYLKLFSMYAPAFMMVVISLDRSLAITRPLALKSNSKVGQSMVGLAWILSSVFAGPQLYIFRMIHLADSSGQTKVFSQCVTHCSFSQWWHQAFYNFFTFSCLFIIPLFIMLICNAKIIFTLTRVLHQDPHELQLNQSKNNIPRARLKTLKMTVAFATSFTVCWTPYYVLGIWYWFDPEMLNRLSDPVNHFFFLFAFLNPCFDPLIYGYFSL
5-hydroxytryptamine receptor 2A (Homo sapiens), sequence (P28223 whole entry, looked up): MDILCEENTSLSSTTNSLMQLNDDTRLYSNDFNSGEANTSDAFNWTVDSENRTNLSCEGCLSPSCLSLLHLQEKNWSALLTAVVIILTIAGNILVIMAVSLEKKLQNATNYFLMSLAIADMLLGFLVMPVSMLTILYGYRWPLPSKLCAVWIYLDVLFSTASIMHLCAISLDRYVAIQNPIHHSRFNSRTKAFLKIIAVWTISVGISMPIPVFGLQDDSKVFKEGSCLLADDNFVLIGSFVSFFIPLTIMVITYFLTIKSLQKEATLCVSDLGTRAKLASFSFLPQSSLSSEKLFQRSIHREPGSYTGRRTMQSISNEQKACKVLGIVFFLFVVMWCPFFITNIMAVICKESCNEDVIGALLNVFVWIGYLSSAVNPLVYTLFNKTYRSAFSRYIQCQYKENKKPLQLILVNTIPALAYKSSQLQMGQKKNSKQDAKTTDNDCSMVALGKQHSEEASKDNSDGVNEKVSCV
KiSS-1 receptor (Homo sapiens), sequence (Q969F8 whole entry, looked up): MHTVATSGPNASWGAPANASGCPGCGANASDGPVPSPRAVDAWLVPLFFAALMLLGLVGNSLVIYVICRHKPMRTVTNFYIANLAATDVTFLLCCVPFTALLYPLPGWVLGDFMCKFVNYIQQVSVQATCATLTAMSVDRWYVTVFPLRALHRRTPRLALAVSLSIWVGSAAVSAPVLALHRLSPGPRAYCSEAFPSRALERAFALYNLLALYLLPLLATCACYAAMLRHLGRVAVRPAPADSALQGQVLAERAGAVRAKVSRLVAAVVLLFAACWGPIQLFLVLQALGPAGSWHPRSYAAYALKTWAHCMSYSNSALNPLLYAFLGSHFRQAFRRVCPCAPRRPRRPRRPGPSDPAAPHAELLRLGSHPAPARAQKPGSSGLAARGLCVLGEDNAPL
D(2) dopamine receptor (Homo sapiens), sequence (P14416 whole entry, looked up): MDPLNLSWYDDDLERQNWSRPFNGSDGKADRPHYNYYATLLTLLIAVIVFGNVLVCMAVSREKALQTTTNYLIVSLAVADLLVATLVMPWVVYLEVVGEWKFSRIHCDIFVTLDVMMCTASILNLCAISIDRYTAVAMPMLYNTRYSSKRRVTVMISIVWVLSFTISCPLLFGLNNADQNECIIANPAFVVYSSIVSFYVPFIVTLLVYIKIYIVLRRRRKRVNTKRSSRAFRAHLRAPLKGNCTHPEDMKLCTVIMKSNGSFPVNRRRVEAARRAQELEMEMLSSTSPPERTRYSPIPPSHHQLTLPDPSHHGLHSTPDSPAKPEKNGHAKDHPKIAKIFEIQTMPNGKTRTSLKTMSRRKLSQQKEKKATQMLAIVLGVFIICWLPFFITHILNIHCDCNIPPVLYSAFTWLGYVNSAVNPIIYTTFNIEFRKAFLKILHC
Beta-2 adrenergic receptor (Homo sapiens), sequence (P07550 whole entry, looked up): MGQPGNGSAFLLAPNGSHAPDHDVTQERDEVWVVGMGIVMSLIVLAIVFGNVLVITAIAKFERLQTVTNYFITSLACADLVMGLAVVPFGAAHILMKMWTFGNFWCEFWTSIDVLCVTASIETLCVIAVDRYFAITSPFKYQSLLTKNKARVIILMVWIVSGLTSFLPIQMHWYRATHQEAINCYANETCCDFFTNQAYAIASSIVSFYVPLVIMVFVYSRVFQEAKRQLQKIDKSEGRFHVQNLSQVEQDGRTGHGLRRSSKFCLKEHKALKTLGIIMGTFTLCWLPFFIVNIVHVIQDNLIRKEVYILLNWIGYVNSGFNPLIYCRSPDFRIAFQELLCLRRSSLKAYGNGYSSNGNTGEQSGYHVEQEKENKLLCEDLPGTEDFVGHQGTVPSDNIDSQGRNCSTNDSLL
Muscarinic acetylcholine receptor M1 (Homo sapiens), sequence (P11229 whole entry, looked up): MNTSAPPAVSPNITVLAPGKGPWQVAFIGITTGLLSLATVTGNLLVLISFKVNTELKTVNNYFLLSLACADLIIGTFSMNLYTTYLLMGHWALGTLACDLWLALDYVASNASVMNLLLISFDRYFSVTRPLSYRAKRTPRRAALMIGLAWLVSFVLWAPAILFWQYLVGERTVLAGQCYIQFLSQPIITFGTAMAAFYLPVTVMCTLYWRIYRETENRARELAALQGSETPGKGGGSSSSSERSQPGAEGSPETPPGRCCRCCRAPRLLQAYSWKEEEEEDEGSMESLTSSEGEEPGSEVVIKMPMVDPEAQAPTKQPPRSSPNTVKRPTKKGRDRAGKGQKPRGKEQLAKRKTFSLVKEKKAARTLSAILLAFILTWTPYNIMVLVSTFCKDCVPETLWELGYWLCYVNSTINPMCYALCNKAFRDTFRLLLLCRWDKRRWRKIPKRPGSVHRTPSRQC

C=CC(=O)OCC(O)COc1ccccc1 (centres undefined)
inactive: Potency [3] | outcome [4] | Potency [5] | Potency [6] | Potency [7] | Potency [8] | Potency [9] | Potency [10] | Potency [11] | Potency [12] | Potency [13] | Potency [14]
active: Potency [1] 61.1 µM | Potency [2] 68.6 µM

COc1ccc(NS(=O)(=O)c2ccc(N)cc2)nn1
inactive: Potency [1] | Potency [2] | Potency [3] | outcome [4] | Potency [15] | Potency [5] | Potency [6] | Potency [16] | Potency [7] | Potency [17] | Potency [8] | Potency [9] | Potency [10] | Potency [11] | Potency [18] | Potency [19] | Potency [12] | Potency [13]

CCOCCOCCOC(C)=O
inactive: Potency [1] | Potency [2] | Potency [3] | outcome [4] | Potency [15] | Potency [5] | Potency [6] | Potency [16] | Potency [7] | Potency [17] | Potency [8] | Potency [9] | Potency [10] | Potency [11] | Potency [18] | Potency [19] | Potency [12] | Potency [13] | Potency [14]

CCOc1ccccc1N
inactive: Potency [1] | Potency [2] | Potency [3] | outcome [4] | Potency [5] | Potency [16] | Potency [7] | Potency [17] | Potency [9] | Potency [10] | Potency [11] | Potency [12] | Potency [14]

Cc1ccc(C)c(N)c1
inactive: Potency [1] | Potency [2] | Potency [3] | outcome [4] | Potency [6] | Potency [7] | Potency [17] | Potency [8] | Potency [9] | Potency [10] | Potency [11] | Potency [18] | Potency [19] | Potency [12] | Potency [13] | Potency [14]

CCC(C(=O)O)c1ccc(N2Cc3ccccc3C2=O)cc1 (centres undefined)
inactive: Potency [1] | Potency [2] | Potency [3] | outcome [4] | Potency [5] | Potency [16] | Potency [7] | Potency [8] | Potency [9] | Potency [10] | Potency [20] | Potency [13] | Potency [14]

Nc1cccc2c(=O)[nH][nH]c(=O)c12
inactive: Potency [1] | Potency [2] | Potency [3] | outcome [4] | Potency [6] | Potency [16] | Potency [7] | Potency [9] | Potency [10] | Potency [11] | Potency [19] | Potency [12] | Potency [14]

CO[Si](OC)(OC)OC
inactive: Potency [1] | Potency [2] | Potency [3] | outcome [4] | Potency [6] | Potency [16] | Potency [7] | Potency [17] | Potency [8] | Potency [9] | Potency [11] | Potency [18] | Potency [19] | Potency [12] | Potency [20] | Potency [13] | Potency [14]

C/C=C(\C)C=O
inactive: Potency [1] | Potency [2] | Potency [3] | outcome [4] | Potency [15] | Potency [5] | Potency [6] | Potency [16] | Potency [7] | Potency [17] | Potency [8] | Potency [9] | Potency [10] | Potency [11] | Potency [18] | Potency [19] | Potency [12] | Potency [13] | Potency [14]

COC(=O)NN
inactive: Potency [1] | Potency [2] | Potency [3] | outcome [4] | Potency [5] | Potency [6] | Potency [16] | Potency [17] | Potency [8] | Potency [9] | Potency [10] | Potency [11] | Potency [12] | Potency [13] | Potency [14]

CCOC(=O)C1=NN(c2ccc(Cl)cc2Cl)C(C)(C(=O)OCC)C1 (centres undefined)
inactive: Potency [1] | Potency [2] | Potency [3] | outcome [4] | Potency [5] | Potency [6] | Potency [7] | Potency [8] | Potency [9] | Potency [11] | Potency [18] | Potency [12] | Potency [13] | Potency [14]

CCOc1cccc(N)c1
inactive: Potency [1] | Potency [2] | Potency [3] | outcome [4] | Potency [15] | Potency [5] | Potency [6] | Potency [16] | Potency [7] | Potency [17] | Potency [8] | Potency [9] | Potency [10] | Potency [11] | Potency [18] | Potency [19] | Potency [12] | Potency [13] | Potency [14]

Cc1c[nH]c2ccccc12
inactive: Potency [1] | Potency [2] | Potency [3] | outcome [4] | Potency [5] | Potency [16] | Potency [7] | Potency [17] | Potency [8] | Potency [9] | Potency [10] | Potency [11] | Potency [18] | Potency [19] | Potency [12] | Potency [20] | Potency [14]

NCC1CCC(C(=O)Oc2ccc(CCC(=O)O)cc2)CC1 (centres undefined)
inactive: Potency [1] | Potency [2] | Potency [3] | outcome [4] | Potency [6] | Potency [16] | Potency [7] | Potency [17] | Potency [18] | Potency [19] | Potency [13]

CCCCCCn1c(=O)c2c(ncn2C)n(C)c1=O
inactive: Potency [1] | Potency [2] | Potency [3] | outcome [4] | Potency [15] | Potency [5] | Potency [6] | Potency [16] | Potency [7] | Potency [17] | Potency [8] | Potency [9] | Potency [10] | Potency [11] | Potency [18] | Potency [19] | Potency [12] | Potency [13] | Potency [14]

Cc1nc2n(c(=O)c1CCN1CCC(c3noc4cc(F)ccc34)CC1)CCC[C@H]2O
inactive: activity change, negative = cytotoxicity [1] 0.553% [at 19 µM] | activity, positive = activation [2] 1.67% [at 19 µM] | activity change [3] -1.01% [at 11.8 µM, hits give high values] | activation [4] 2.67% [at 15.8 µM] | activation [15] -1.61% [at 13.5 µM] | activation [5] -1.62% [at 13.6 µM] | activity change, negative = cytotoxicity [6] -2.44% [at 13.5 µM] | activity change, negative = cytotoxicity [16] 3.38% [at 13.5 µM] | activity change, negative = cytotoxicity [7] -16.9% [at 13.5 µM] | activation [17] -2.71% [at 13.5 µM] | activation [11] -0.822% [at 15.8 µM] | activation [18] -1.39% [at 19 µM] | activity change, negative = inhibition [19] 6.49% [at 18.9 µM] | activity change, negative = inhibition [12] -0.824% [at 19 µM] | Potency [20] | activation [13] -27% [at 19 µM]
active: Potency [14] 0.0326 µM
